± gives the standard deviation of the averaged measurements.
Key:
[1] = system: CLZ3 (HCA2 human fibroblast dual HR-NHEJ reporter); test: NHEJ repair efficiency (GFP+ cells) relative to control (log10 fold); higher = more non-homologous end joining; settings: 5 µM; doxycycline 0.5 ug/mL
[2] = system: CLZ3 (HCA2 human fibroblast dual HR-NHEJ reporter); test: HR repair efficiency (tdTomato+ cells) relative to control (log10 fold); higher = more homologous recombination; settings: 5 µM; doxycycline 0.5 ug/mL
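For HR repair efficiency (tdTomato+ cells) relative to control in this document: compound given one day before doxycycline, which switches on I-SceI endonuclease expression to create double-strand breaks within the integrated reporter.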
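For NHEJ repair efficiency (GFP+ cells) relative to control in this document: compound given one day ahead of doxycycline, which switches on I-SceI endonuclease to cut the chromosomally integrated reporter and create DSBs.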

| SMILES | NHEJ repair efficiency (log10) [1] | HR repair efficiency (log10) [2] |
| --- | --- | --- |
| OCCc1ccc(O)c(O)c1 [Hydroxytyrosol] | 0.0571 | 0.228 |
| CC1OC(OC2C(OC3CCC4(C)C(CCC5(C)C4CC=C4C6CC(C)(C)CCC6(C(=O)OC6OC(COC7OC(CO)C(O)C(O)C7O)C(O)C(O)C6O)CCC45C)C3(C)CO)OCC(O)C2O)C(O)C(O)C1O (configuration not stated) [Dipsacoside B] | -0.0161 ± 0.011 | 0.00385 ± 0.11 |
| c1cc2c(c3c1CC1c4cc5c(cc4CCN1C3)OCO5)OCO2 (configuration not stated) [Tetrahydrocoptisine] | -0.0636 | -0.0746 |
| OCc1ccc(O[C@@H]2O[C@H](CO)[C@@H](O)[C@H](O)[C@H]2O)cc1 [Gastrodin] | 0.113 | 0.307 |
| C[C@@H]1O[C@@H](O[C@@H]2[C@H](O)[C@@H](O)[C@H](O[C@H]3CC[C@@]4(C)C(CC[C@]5(C)C4C=C[C@]46OC[C@@]7(CCC(C)(C)CC74)[C@@H](O)C[C@]65C)C3(C)C)O[C@@H]2CO[C@@H]2O[C@H](CO)[C@@H](O)[C@H](O)[C@H]2O)[C@H](O)[C@H](O)[C@H]1O (some centres not stated) [Saikosaponin c] | -0.0431 | -0.104 |
| CC[C@]12CCCN3CCc4c(n(c5ccccc45)[C@@](O)(C(=O)OC)C1)[C@@H]32 [Vincamine] | 0.104 | 0.0346 |
| COc1cc2oc(=O)ccc2c(OC)c1O [Fraxinol] | 0.0138 | 0.0872 |
| Oc1ccc2c(c1)OC[C@]1(O)Cc3cc(O)c(O)cc3[C@H]21 [Brazilin] | -0.0322 | -0.00638 |
| O=C[C@H](O)[C@@H](O)[C@H](O)[C@H](O)CO[C@H]1O[C@H](CO[C@H]2O[C@H](CO)[C@H](O)[C@H](O)[C@H]2O)[C@H](O)[C@H](O)[C@H]1O [Manninotriose] | 0.0359 | 0.0215 |
| C[C@@H]1O[C@@H](O[C@H]2C(=O)c3c(O)cc(O)cc3O[C@@H]2c2ccc(O)c(O)c2)[C@H](O)[C@H](O)[C@H]1O [Astilbin] | 0.0148 | 0.109 |
| O=C(/C=C/c1ccc(O)c(O)c1)O[C@H](C(=O)O)[C@H](OC(=O)/C=C/c1ccc(O)c(O)c1)C(=O)O [Chicoric Acid] | 0.0111 | 0.107 |
| CC1(C)O[C@H]1COc1c2ccoc2cc2oc(=O)ccc12 [Oxypeucedanin] | 0.0689 | 0.0078 |
| Oc1ccc(/C=C/c2cc(O)cc(O)c2)cc1 [Resveratrol] | -0.0132 | 0.0336 |
| CC1(C)CCC2(CO)C(=C3C=CC4C5(C)CCC(OC6OC(COC7OC(CO)C(O)C(O)C7O)C(OC7OC(CO)C(O)C(O)C7O)C(O)C6O)C(C)(CO)C5CCC4(C)C3(C)CC2O)C1 (configuration not stated) [Clinopodiside A] | -0.0569 | 0.0428 |
| CC1(C)[C@@H](O[C@H]2O[C@H](C(=O)O)[C@@H](O)[C@H](O)[C@H]2O[C@@H]2O[C@H](C(=O)O)[C@@H](O)[C@H](O)[C@H]2O)CC[C@]2(C)[C@H]3C(=O)C=C4[C@@H]5C[C@@](C)(C(=O)O)CC[C@]5(C)CC[C@@]4(C)[C@]3(C)CC[C@@H]12 [Monoammonium Glycyrrhizinate] | 0.137 | -0.00605 |
| C[N+](C)(C)[C@H](Cc1c[nH]c2ccccc12)C(=O)[O-] [Hypaphorine] | 0.0288 | -0.124 |
| COc1cc2ccc(=O)oc2cc1O [Scopoletin] | -0.0239 | -0.177 |
| OC[C@H]1OC(O)[C@@H](O)[C@@H](O)[C@@H]1O (some centres not stated) [Mannose] | 0.0722 | 0.0481 |
| C=CCc1ccc(O)c(-c2ccc(O)c(CC=C)c2)c1 [Honokiol] | 0.125 | 0.163 |
| c1cc2c(cc1O[C@H]1OC[C@H]3[C@@H]1CO[C@@H]3c1ccc3c(c1)OCO3)OCO2 [Sesamolin] | 0.101 | 0.22 |
| CC(C)(O)[C@H](O)COc1c2ccoc2cc2oc(=O)ccc12 [Oxypeucedanin Hydrate] | -0.0248 | 0.00711 |
| CC[C@H](CC[C@@H](C)[C@H]1CC[C@H]2[C@@H]3CC=C4C[C@@H](O[C@@H]5O[C@H](CO)[C@@H](O)[C@H](O)[C@H]5O)CC[C@]4(C)[C@H]3CC[C@]12C)C(C)C [Daucosterol] | -0.00976 | 0.0626 |
| O=C(/C=C/c1ccc(O)c(O)c1)O[C@H]1[C@H](O)C[C@](O)(C(=O)O)C[C@H]1O [Cryptochlorogenic Acid] | 0.102 | 0.168 |
| O[C@@H]1[C@@H](O)[C@@H](OC/C=C/c2ccccc2)O[C@H](CO[C@@H]2OC[C@H](O)[C@H](O)[C@H]2O)[C@H]1O [Rosavin] | 0.0495 | 0.148 |
| C[C@H](CCC(=O)O)[C@H]1CC[C@H]2[C@@H]3CC[C@@H]4C[C@H](O)CC[C@]4(C)[C@H]3C[C@H](O)[C@]12C [Deoxycholic acid] | -0.0363 | 0.0026 |
| O=C(O)c1cc(O)c2c(c1)C(=O)c1cccc(O)c1C2=O [Rhein] | 0.0809 | -0.07 |

| SMILES | NHEJ repair efficiency (log10) [1] | HR repair efficiency (log10) [2] |
| --- | --- | --- |
| Oc1cc(O)c2c(c1)O[C@H](c1cc(O)c(O)c(O)c1)[C@H](O)C2 [(-)Epigallocatechin] | -0.0905 | -0.0527 |
| COc1cccc(OC)c1C(=O)OCc1cc(O)ccc1O[C@@H]1O[C@H](CO)[C@@H](O)[C@H](O)[C@H]1O [Curculigoside] | 0.0105 | 0.0401 |
| C=C1CC[C@@H]2[C@](C)(CO)[C@H](O)CC[C@@]2(C)[C@H]1C/C=C1\C=COC1=O [Dehydroandrographolide] | 0.015 | 0.116 |
| COc1cc2oc(=O)ccc2c(OC)c1C[C@@H](O)C(C)(C)O [Toddalolactone] | 0.0484 | 0.018 |
| O=c1cc(-c2ccccc2)oc2cc(O)c(O)c(O)c12 [Baicalein] | 0.203 | 0.17 |
| CC(=O)CCc1ccc(O)cc1 [Raspberry Ketone] | -0.163 | -0.0897 |
| O=C(/C=C/c1ccc(O)c(O)c1)O[C@@H]1[C@H](O)C[C@@](O)(C(=O)O)C[C@H]1OC(=O)/C=C/c1ccc(O)c(O)c1 [Isochlorogenic acid B] | 0.142 | 0.105 |
| O=C(O)/C=C/c1ccc(O)c(O)c1 [Caffeic Acid] | 0.0711 | 0.156 |
| O=c1cc(-c2ccc(O)cc2)oc2c([C@@H]3O[C@H](CO)[C@@H](O)[C@H](O)[C@H]3O)c(O)c([C@@H]3OC[C@H](O)[C@H](O)[C@H]3O)c(O)c12 [Isoschaftoside] | -0.0804 | 0.0575 |
| CC[C@@H]1[C@H]2CCCCN3[C@H]2[C@H](C[C@H]3[C@@H]2C[C@H](C)C(=O)O2)[C@@H]2[C@H]1OC(=O)[C@H]2C [Tuberostemonine] | 0.233 | -0.0247 |
| COc1cc([C@@H]2[C@H]3CO[C@@]4(O)C(=O)[C@@H]2C=C([C@H]2Oc5cc(O)cc(O)c5C(=O)[C@@H]2O)[C@@H]34)ccc1O [Silydianin] | -0.0155 ± 0.092 | 0.076 ± 0.0068 |
| CC(CC(=O)C[C@@H](C)[C@H]1CC(=O)[C@@]2(C)C3=C(C(=O)C[C@]12C)[C@@]1(C)CCC(=O)C(C)(C)[C@@H]1C[C@@H]3O)C(=O)O (some centres not stated) [Ganoderic Acid D] | 0.113 | -0.241 |
| C[C@H](CC[C@@]1(O)O[C@H]2C[C@H]3[C@@H]4CC=C5C[C@@H](O[C@@H]6O[C@H](CO)[C@@H](O[C@@H]7O[C@@H](C)[C@H](O)[C@@H](O)[C@H]7O)[C@H](O)[C@H]6O[C@@H]6O[C@@H](C)[C@H](O)[C@@H](O)[C@H]6O)CC[C@]5(C)[C@H]4CC[C@]3(C)[C@H]2[C@@H]1C)CO[C@@H]1O[C@H](CO)[C@@H](O)[C@H](O)[C@H]1O [Protodioscin] | -0.00725 | -0.042 |
| C=C1C(=O)[C@@]23CC[C@@H]4C(C)(C)[C@H](O)CC[C@@]4(C)[C@@H]2[C@@H](O)C[C@@H]1C3 [Tenuifolin A] | -0.0342 | -0.13 |
| CC(C)=CC[C@H](O)/C(C)=C/CO[C@@H]1O[C@H](CO)[C@@H](O)[C@H](O)[C@H]1O [Rosiridin] | 0.096 | 0.104 |
| COc1cc(-c2oc3cc(O)cc(O)c3c(=O)c2O[C@@H]2O[C@H](CO)[C@@H](O)[C@H](O)[C@H]2O[C@@H]2O[C@@H](C)[C@H](O)[C@@H](O)[C@H]2O)ccc1O [Isorhamnetin-3-O-Nehesperidine] | -0.039 | -0.0649 |
| C[C@@H]1O[C@@H](Oc2c(-c3cc(O)c(O)c(O)c3)oc3cc(O)cc(O)c3c2=O)[C@H](O)[C@H](O)[C@H]1O [Myricetrin] | 0.0716 | -0.0586 |
| CC(=O)C1=C(O)C=C2Oc3c(C(C)=O)c(O)c(C)c(O)c3C2(C)C1=O (stereo in doubt) [Usnic Acid] | 0.00929 | 0.00791 |
| NCCCC(=O)O [g-Aminobutyric acid] | 0.0698 | 0.0647 |
| C=C(C)[C@@H]1CC[C@]2(C(=O)O)CC[C@]3(C)[C@H](CC[C@@H]4[C@@]5(C)CCC(=O)C(C)(C)[C@@H]5CC[C@]43C)[C@@H]12 [Liquidambaric Acid] | -0.0687 | 0.0487 |
| CC1CCC(C(C)C)C(O)C1 (racemic) [dl-Menthol] | 0.0823 | 0.0753 |
| CC(C)=CC(O)C/C(C)=C/COc1c2ccoc2cc2oc(=O)ccc12 (configuration not stated) [Notopterol] | 0.0643 | 0.151 |
| C=C(C)[C@@H]1CC[C@]2(C(=O)O)CC[C@]3(C)[C@H](CC[C@@H]4[C@@]5(C)CC[C@H](O[C@@H]6OC[C@H](O)[C@H](O)[C@H]6O[C@@H]6O[C@@H](C)[C@H](O)[C@@H](O)[C@H]6O)[C@@](C)(CO)[C@@H]5CC[C@]43C)[C@@H]12 [Anemoside A3] | 0.0688 | 0.0291 |
| COc1cc2c(cc1OC)[C@@H]1Cc3ccc(OC)c(OC)c3CN1CC2 [Tetrahydropalmatine] | -0.0787 | 0.0375 |
| C[C@@H]1CC[C@]2(C(=O)O[C@@H]3O[C@H](CO)[C@@H](O)[C@H](O)[C@H]3O)CC[C@]3(C)C(=CC[C@@H]4[C@@]5(C)CC[C@H](O)[C@@](C)(CO)[C@@H]5CC[C@]43C)[C@@H]2[C@]1(C)O [Pedunculoside] | 0.0473 | 0.237 |

Reference: the supplement of paper PMC7380943
